# Shown is part of a subset that was picked to be rich in hits.
# Pf apPOL inh: Pf-apPOL inhibitors, biochemical, fluorescence | Recombinant Pf-apPOL, molecular beacon fluorescence, 1.5 h | inhibition, % at 10 µM | 210,000 compounds, 0.25% hits
# mHTT-CaM PPI inh: mutant huntingtin-calmodulin interaction inhibitors – biochemical, AlphaScreen, primary screen. AlphaScreen His-mHTT/GST-CaM binding, luminescence. inhibition, % at 15 µM. 190,000 compounds, 3.6% hits;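 also: 0% = both proteins with DMSO and 100% = one protein alone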
# The depositor's hits bear a star; . = not tested or not shown. Rule as the data show it: active = inhibition above about 50%; inactive = the rest.
SMILES,Pf apPOL inh,mHTT-CaM PPI inh
COc1ccc(CCNC(=O)CN2C(=O)CCCc3ccccc32)c(OC)c1,-0.8,-0.1
O=[N+]([O-])c1cccc(C2N(c3ccccc3)CCN2c2ccccc2)c1,-3.1,.
O=c1[nH]c2ccc(Br)cc2c(-c2ccccc2)c1C1=NOC(c2ccccc2)C1 (stereo unspecified),-0.1,15.0
COc1ccc(C2SCC(=O)N2CCc2ccc(OC)c(OC)c2)c(OC)c1 (stereo unspecified),13.5,6.0
O=C(Nc1c(-c2ccccc2)nc2ccccn12)c1cccnc1,-2.2,-7.0
Cn1c2ccc(Br)cc2c2nnc(SCN3C(=O)c4ccccc4C3=O)nc21,-3.0,-2.0
COc1cc(-c2nc(NCc3ccc(F)cc3)c3ccccc3n2)cc(OC)c1OC,16.4,88.0*
Cc1nc2c(C(=O)NCc3ccco3)cnn2c(C)c1Cc1ccc(F)cc1,-2.0,3.0
Cc1ccc(OCC(=O)NC2(c3nc(-c4cccnc4)no3)CCCCC2)cc1,-1.7,2.1
OCCOC1CCCc2oc(-c3ccccc3)c(C#CC3(O)CCCCC3)c21 (stereo unspecified),-8.0,29.6
O=C(Nc1ccc2c(c1)OCO2)c1cn(-c2ccc(F)cc2F)c(=O)c2ccccc12,-3.1,21.0
CCN1C(=O)c2cccc3c(NC(=O)c4ccccc4Br)ccc1c23,-4.6,-7.4
O=C(Nc1cc(-c2ccccn2)no1)c1ccc(Cl)cc1,1.0,10.3
CN(c1ccc(F)cc1)S(=O)(=O)c1ccc2[nH]cc(C(=O)O)c(=O)c2c1,-4.7,8.0
O=[N+]([O-])c1cccc(/C=C/c2nc(C=Nc3ccc(O)cc3)c(O)o2)c1,5.1,50.0*
COc1cc(C2CC(c3ccccc3O)=NN2)ccc1O (stereo unspecified),3.0,89.4*
Cc1cc(C(=O)Nc2nnc(SCC(=O)N3CCCc4ccccc43)s2)c(C)o1,-4.6,-2.4
O=S(=O)(Nc1cccc(NS(=O)(=O)c2ccc(F)cc2)c1)c1ccc(F)cc1,5.7,-2.2
COc1ccc(-c2ccc[nH]2)cc1,-31.4,62.1*
CC1C(=O)N(c2ccc3c(c2)CCC3)CCN1C(=O)c1ccccc1F (stereo unspecified),-1.0,5.8
CCCCOc1cccc(C(=O)Nc2nnc(-c3ccco3)o2)c1,-120.4,60.0*
COc1cc(CNc2cccc(F)c2)c([N+](=O)[O-])cc1OC,-2.1,60.7*
O=C(c1ccc2c(c1)CC(=O)N2Cc1ccccc1)N1CCOCC1,-1.6,-2.5
COc1cc(OC)c2c(c1C(CCN1CCCC(C)C1)c1ccc(N(C)C)cc1)OC(=O)CC2c1ccc(N(C)C)cc1 (stereo unspecified),-4.3,100.3*
Cc1cccc(C)c1NC(=O)CN(C)S(=O)(=O)c1ccc2[nH]c3c(c2c1)CCCC3,-3.0,26.3
SMILES,Pf apPOL inh,mHTT-CaM PPI inh
O=C1[C@H](Cc2ccccc2)NC/C=C\C[C@@H](c2ccc(Cl)cc2)N1Cc1ccccc1,-3.4,92.9*
COc1ccc(-c2nn(-c3ccccc3)cc2C2SCC(=O)N2Cc2ccccc2)cc1 (stereo unspecified),-5.1,87.0*
O=C(Cc1nc(-c2ccccn2)n[nH]1)Nc1ccc(Cl)cc1,-9.5,67.5*
O=C(Cc1cccc(F)c1)N1CCC2(C1)C(=O)Nc1ccccc12 (stereo unspecified),-1.5,7.4
Cc1nc(-c2cnccn2)nc2c1CCC(=O)N2Cc1ccncc1,58.6*,59.8*
O=c1[nH]c2ccccc2n1CCCSc1cccs1,-1.2,4.7
Cn1c(=O)n(Cc2ccccc2Cl)c2ccccc21,-2.5,3.0
COc1cc(C(=O)Nc2ccc(NC(=O)c3ccccc3)cc2)cc(OC)c1OC,1.2,3.4
Cc1ccc(S(=O)(=O)N2CCCC2c2nc(-c3cccc(Cl)c3)no2)cc1F (stereo unspecified),-1.3,-15.1
COc1ccc(-c2ccc3nc(C(=O)NCc4cccnc4)cn3c2)cc1,3.6,59.0*
O=[N+]([O-])c1cccc(S(=O)(=O)C=C(Cl)Cl)c1,.,62.7*
O=C(NCCCn1ccnc1)c1ccc(C(=O)NCCCn2ccnc2)cc1,0.0,0.3
O=C(C1CCN(c2nnc3ccc(Cl)cn23)CC1)N1CCOCC1,-1.2,-3.2
COC(=O)Oc1ccc2c(=O)c(-c3ccccc3OC)coc2c1,1.8,50.0*
